The values below come from PubChem BioAssay (Tox21).

In experiment [1] the target is Androgen receptor (Homo sapiens) (UniProt P10275). As to the kind of experiment: qHTS assay to identify small molecule antagonists of the androgen receptor (AR) signaling pathway using the MDA cell line in the presence of 0.5 nM R1881 (AID 1259243). Note: nearly all actives have a fitted effect of over 50% in size. Conditions: MDA-kb2 MMTV-luciferase, R1881 0.5 nM, 16 h; series mostly up to 92.4 µM. The method in brief: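 With R1881 held at 0.5 nM (final), compound effects on MMTV-luciferase expression in MDA-kb2 cells were scored by luminescence after a 16 hr, 37C incubation.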

The nature of experiment [2]: qHTS assay to identify small molecule HDAC inhibitors (AID 1259364).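 Note: wild-type HCT-116 cells with endogenous class I/II HDAC activity; top concentration of the series differs between compounds; nearly all actives have a fitted effect of over 45% in size.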 Particulars: HCT-116 HDAC-Glo I/II luminescence, 2 h; series mostly up to 92.4 µM. The method in brief: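 Screening used wild-type human colon HCT-116 cells incubated overnight, dosed with compounds for 2 hours, and assayed with a homogeneous luminogenic HDAC I/II reagent for 30 minutes at room temperature.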
A general note: Quantitative high-throughput screening tests each substance at several concentrations.

Experiment [3] is described as follows: qHTS assay to identify small molecule antagonists of the sonic hedgehog signaling (Shh) pathway - cell viability counter screen (AID 1259367). Note: nearly all actives have a fitted effect of over 55% in size. Note: potency is the fitted concentration of half-maximal effect. Particulars: NIH/3T3 Gli1-Luc viability, CellTiter-Fluor, 24 h; series mostly up to 42.5 µM. The method in brief: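 Cytotoxicity was assessed in parallel with Shh reporter activity by measuring live-cell protease fluorescence (CellTiter-Fluor) in NIH/3T3 cells stably carrying Gli1-Luc, treated with compound under conditioned medium stimulation for 23 hr plus 1 hr reagent incubation.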

Experiment [4] is described as follows: qHTS assay to identify small molecule agonists of the sonic hedgehog signaling (Shh) pathway (AID 1259368; calls by dose curve;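 note: NIH/3T3-derived 3T3Gli1-Luc cells carrying a stable Gli1-driven firefly luciferase reporter; nearly all actives have a fitted effect of over 15% in size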). Particulars: NIH/3T3 Gli1-Luc reporter, luciferase, 24 h; series mostly up to 92.4 µM. Put shortly:
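Hedgehog pathway agonism scored by increased firefly luciferase luminescence in 3T3Gli1-Luc cells treated 24 hr at 37 C; detection used a 30 min room-temperature reagent incubation.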

Experiment [5] can be described thus: qHTS assay to identify small molecule antagonists of the sonic hedgehog signaling (Shh) pathway (AID 1259369; calls by dose curve; note: nearly all actives have a fitted effect of over 45% in size; note: potency is the fitted concentration of half-maximal effect). Conditions: NIH/3T3 Gli1-Luc reporter, Shh antagonist, luminescence 24 h; series mostly up to 92.4 µM. Put shortly: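 NIH/3T3 stable Gli1-Luc clone, 2,000 cells/well, 4hr settle; cpd + conditioned medium 24hr; Luc reagent 30min RT; luminescence.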
Experiment [6] in a line: qHTS assay to identify small molecule agonists of the androgen receptor (AR) signaling pathway in the presence of an antagonist - cell viability counter screen (AID 1259379). Note: nearly all actives have a fitted effect of over 25% in size. Note: potency is the fitted concentration of half-maximal effect. Conditions: MDA-kb2 viability, CellTiter-Fluor, 16 h; series mostly up to 92.4 µM. The method in brief:
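MDA-kb2 viability measured by CellTiter-Fluor fluorescence in the same wells as the luciferase signal; nilutamide 3.0uM final; 15-point compound titration; 16 hr at 37C.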

Experiment [7] can be described thus: qHTS assay to identify small molecule agonists of the estrogen receptor beta (ER-beta) signaling pathway - cell viability counter screen (AID 1259380). Note: nearly all actives have a fitted effect of over 30% in size. Note: potency is the fitted concentration of half-maximal effect. Conditions: ER-beta-bla HEK293T viability, CellTiter-Glo luminescence, 16 h; series mostly up to 92.4 µM. Put shortly:
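Measured: luminescence from CellTiter-Glo after 30 min at room temperature, added to wells already read for the LiveBLAzer FRET reporter (2 hr substrate); ER-beta-UAS-bla HEK293T cells had 16 hr compound treatment at 37C, 5% CO2.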

Experiment [8] concerns the target Androgen receptor (Homo sapiens) (UniProt P10275). The experiment is described as follows: qHTS assay to identify small molecule agonists of the androgen receptor (AR) signaling pathway in the presence of an antagonist (AID 1259381; calls by dose curve; note: nearly all actives have a fitted effect of over 15% in size). Particulars: MDA-kb2 MMTV-luciferase, AR agonist + nilutamide, 16 h; series mostly up to 92.4 µM. The method in brief: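 Luminescent ONE-Glo read, 30min at room temperature, follows 16hr compound exposure (15 concentrations) of MDA-kb2 cells at 37C, 0% CO2, with nilutamide added at 3.0uM final.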

A short description of experiment [9]: qHTS assay to identify small molecule agonists or antagonists of the thyroid stimulating hormone receptor (TSHR) signaling pathway - wild type cell line counter screen (AID 1259384; calls by dose curve). Conditions: HEK293 wild type, cAMP HTRF counter-screen, stronger effect = higher value; series mostly up to 92.4 µM. The method in brief:
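Wild-type HEK293 cells were plated 18 h at 37 C/5% CO2, pin-dosed with compound plus Ro20-1724 medium, held 30 min at room temperature, then given cAMP-d2 and anti-cAMP-cryptate; fluorescence was read after 1 h. Fifteen concentrations, triplicate.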

In experiment [10] the target is Thyrotropin receptor (Homo sapiens) (UniProt P16473). As to the kind of experiment: qHTS assay to identify small molecule antagonists of the thyroid stimulating hormone receptor (TSHR) signaling pathway (AID 1259385; calls by dose curve; note: nearly all actives have a fitted effect of over 20% in size). Particulars: TSHR-HEK293 cAMP HTRF, TSH-stimulated antagonist mode; series mostly up to 92.4 µM. Put shortly:
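TSHR-HEK293 cells were plated and held 18 h at 37C/5% CO2, then given compound plus Ro20-1724 and stimulated with TSH at 1.5 ng/mL final. After 30 min at room temperature, cAMP was detected with cAMP-d2/anti-cAMP-cryptate (1 h) by fluorescence.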

The nature of experiment [11]: qHTS assay to identify small molecule agonists of the estrogen receptor alpha (ER-alpha) signaling pathway in the presence of an antagonist - cell viability counter screen (AID 1259386).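 Note: cells exposed to compounds for 22 h at 37 °C before the viability read; nearly all actives have a fitted effect of over 30% in size.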 Note: potency is the fitted concentration of half-maximal effect. Particulars: VM7Luc4E2 viability, CellTiter-Fluor fluorescence, 22 h; series mostly up to 92.4 µM. The method in brief: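 The test measures whether compounds kill ER-alpha reporter cells (VM7Luc4E2) under antagonist co-treatment (ICI-182,780, 10.0nM). Fluorescence from CellTiter-Fluor is read after a 22hr exposure.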

Experiment [12] deals with Estrogen receptor (Homo sapiens) (UniProt P03372). As to the kind of experiment: qHTS assay to identify small molecule antagonists of the estrogen receptor alpha (ER-alpha) signaling pathway using the BG1 cell line in the presence of 0.1 nM 17-beta-estradiol (AID 1259244). Note: nearly all actives have a fitted effect of over 50% in size. Note: potency is the fitted concentration of half-maximal effect. Particulars: VM7Luc4E2 (BG1) ERE-luciferase, antagonist mode, 0.1 nM E2, 22 h; series mostly up to 92.4 µM. Put shortly:
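Compounds were tested against 0.1 nM (final) 17beta-estradiol in VM7Luc4E2 cells, which express full-length ER-alpha and an ERE-luciferase reporter; luminescence was recorded following 22 h exposure.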

Experiment [13] can be described thus: qHTS assay to identify small molecule phospholipidosis (PLD) inducers (AID 1259344; active = well fitted curve in the direction sought with a large enough effect; an effect the other way counts as inactive or inconclusive). Conditions: HepG2 phospholipidosis, LipidTOX Red imaging, 24 h; series mostly up to 38.3 µM. The method in brief:
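Cells (HepG2, 900 per well) attach for 4 h, receive LipidTOX Red and compound together, incubate 24 h at 37 C, are fixed 30 min with paraformaldehyde/Hoechst, then imaged at one site per well.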

Experiment [14] is described as follows: qHTS assay to identify small molecule agonists of the sonic hedgehog signaling (Shh) pathway - cell viability counter screen (AID 1259366). Note: nearly all actives have a fitted effect of over 50% in size. Note: potency is the fitted concentration of half-maximal effect. Particulars: NIH/3T3 Gli1-Luc viability, CellTiter-Fluor, 24 h; series mostly up to 92.4 µM. The method in brief:
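In quantitative high-throughput format, 3T3 Gli1-Luc cells were exposed to compounds for 24hr and multiplexed for viability using CellTiter-Fluor, incubated 1hr at 37C before the fluorescence read.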

Experiment [15] can be described thus: qHTS assay to identify small molecule antagonists of the estrogen receptor beta (ER-beta) signaling pathway - cell viability counter screen (AID 1259382). Note: nearly all actives have a fitted effect of over 55% in size. Note: potency is the fitted concentration of half-maximal effect. Conditions: ER-beta-UAS-bla HEK293T viability, CellTiter-Glo luminescence, 16 h; series mostly up to 92.4 µM. Put shortly: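 Readout: luminescence, CellTiter-Glo, same wells as bla assay. System: ER-beta-UAS-bla GripTite HEK293T, 2% charcoal-stripped FBS. Exposure: compounds plus 1nM 17-beta-estradiol, 16 hr, 37C.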

For experiment [16], the target named is Estrogen receptor (Homo sapiens) (UniProt P03372). The experiment is described as follows: qHTS assay to identify small molecule agonists of the estrogen receptor alpha (ER-alpha) signaling pathway in the presence of an antagonist (AID 1259383; calls by dose curve; note: top concentration of the series differs between compounds; nearly all actives have a fitted effect of over 15% in size). Particulars: VM7Luc4E2 cells, ERE-luciferase, +ICI-182,780, 22 h; series mostly up to 92.4 µM. Put shortly:
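Quantitative HTS confirmation: compounds titrated at 15 concentrations onto estrogen-deprived VM7Luc4E2 cells carrying a four-ERE luciferase construct, with ICI-182,780 present at 10.0nM final. Signal is luminescence after 22hr exposure.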

The nature of experiment [17]: qHTS assay to identify small molecule HDAC inhibitors - cell viability counter screen (AID 1259365). Note: nearly all actives have a fitted effect of over 50% in size. Conditions: HCT-116 viability, CellTiter-Glo ATP luminescence, 2 h; series mostly up to 92.4 µM. Put shortly:
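Measured quantity is CellTiter-Glo luminescence from wild-type HCT-116 cells after compound incubation of 2hr at 37C, 5% CO2; reagent developed 30min at room temperature.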

Experiment [18] addresses Progesterone receptor (Homo sapiens) (UniProt P06401). The experiment is described as follows: qHTS assay to identify small molecule agonists of the progesterone receptor (PR) signaling pathway (AID 1346784; calls by dose curve; note: nearly all actives have a fitted effect of over 30% in size). Particulars: PR-UAS-bla HEK293T, beta-lactamase FRET ratio, 16 h; series mostly up to 92.4 µM. The method in brief:
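Reporter assay, GripTite PR-UAS-bla HEK 293T cells: 16 hr exposure to DMSO-dissolved compounds at 37C, 5% CO2, in steroid-depleted (2% charcoal-stripped FBS) medium; beta-lactamase measured by FRET fluorescence.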

Inconclusive results are not listed. Some structures have more than one record in an assay (separate samples or runs), and their calls can disagree. Activity calls are given as the source filed them. Unless noted, calls come from the whole dose curve; as a rule, active = well fitted curve in the direction sought with a large enough effect in the repeat runs; inconclusive = weak or mixed curves; inactive = no such curve, though single readings can be large; an effect the other way counts as inactive or inconclusive.

Estrogen receptor (Homo sapiens), sequence (P03372 whole entry, looked up): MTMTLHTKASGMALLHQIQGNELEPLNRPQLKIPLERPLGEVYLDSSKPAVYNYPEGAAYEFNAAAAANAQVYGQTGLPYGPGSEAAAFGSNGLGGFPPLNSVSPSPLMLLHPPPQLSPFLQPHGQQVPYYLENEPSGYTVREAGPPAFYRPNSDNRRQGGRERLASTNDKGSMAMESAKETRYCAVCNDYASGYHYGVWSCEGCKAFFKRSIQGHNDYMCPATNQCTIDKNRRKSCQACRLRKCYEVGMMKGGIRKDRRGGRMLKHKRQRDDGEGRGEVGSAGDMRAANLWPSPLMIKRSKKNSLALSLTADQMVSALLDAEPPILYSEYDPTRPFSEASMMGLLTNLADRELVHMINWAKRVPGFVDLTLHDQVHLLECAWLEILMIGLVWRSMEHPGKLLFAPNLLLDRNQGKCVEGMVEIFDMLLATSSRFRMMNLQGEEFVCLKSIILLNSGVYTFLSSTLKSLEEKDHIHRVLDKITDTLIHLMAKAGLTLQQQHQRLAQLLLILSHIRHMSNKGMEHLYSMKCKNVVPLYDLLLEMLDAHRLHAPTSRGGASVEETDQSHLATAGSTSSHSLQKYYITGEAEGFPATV
Thyrotropin receptor (Homo sapiens), sequence (P16473 whole entry, looked up): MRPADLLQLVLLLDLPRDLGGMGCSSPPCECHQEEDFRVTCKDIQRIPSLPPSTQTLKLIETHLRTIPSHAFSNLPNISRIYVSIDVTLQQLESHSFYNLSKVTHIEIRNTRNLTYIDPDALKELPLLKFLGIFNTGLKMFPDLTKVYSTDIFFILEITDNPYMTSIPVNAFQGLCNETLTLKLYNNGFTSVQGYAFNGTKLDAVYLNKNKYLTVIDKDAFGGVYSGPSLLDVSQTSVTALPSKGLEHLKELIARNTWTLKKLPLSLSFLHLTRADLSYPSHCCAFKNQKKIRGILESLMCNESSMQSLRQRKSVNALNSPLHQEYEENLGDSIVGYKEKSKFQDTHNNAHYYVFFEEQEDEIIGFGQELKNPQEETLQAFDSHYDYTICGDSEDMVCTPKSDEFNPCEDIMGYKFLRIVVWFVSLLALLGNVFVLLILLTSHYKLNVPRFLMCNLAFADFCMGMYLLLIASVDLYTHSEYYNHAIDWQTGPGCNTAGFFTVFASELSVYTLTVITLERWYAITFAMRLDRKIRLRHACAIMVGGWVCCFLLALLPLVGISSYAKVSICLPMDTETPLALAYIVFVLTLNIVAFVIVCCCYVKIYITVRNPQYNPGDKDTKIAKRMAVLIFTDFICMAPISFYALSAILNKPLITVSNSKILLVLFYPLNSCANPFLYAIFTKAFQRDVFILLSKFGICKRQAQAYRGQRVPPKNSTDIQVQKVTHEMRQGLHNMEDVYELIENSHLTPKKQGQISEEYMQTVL
Progesterone receptor (Homo sapiens), sequence (P06401 whole entry, looked up): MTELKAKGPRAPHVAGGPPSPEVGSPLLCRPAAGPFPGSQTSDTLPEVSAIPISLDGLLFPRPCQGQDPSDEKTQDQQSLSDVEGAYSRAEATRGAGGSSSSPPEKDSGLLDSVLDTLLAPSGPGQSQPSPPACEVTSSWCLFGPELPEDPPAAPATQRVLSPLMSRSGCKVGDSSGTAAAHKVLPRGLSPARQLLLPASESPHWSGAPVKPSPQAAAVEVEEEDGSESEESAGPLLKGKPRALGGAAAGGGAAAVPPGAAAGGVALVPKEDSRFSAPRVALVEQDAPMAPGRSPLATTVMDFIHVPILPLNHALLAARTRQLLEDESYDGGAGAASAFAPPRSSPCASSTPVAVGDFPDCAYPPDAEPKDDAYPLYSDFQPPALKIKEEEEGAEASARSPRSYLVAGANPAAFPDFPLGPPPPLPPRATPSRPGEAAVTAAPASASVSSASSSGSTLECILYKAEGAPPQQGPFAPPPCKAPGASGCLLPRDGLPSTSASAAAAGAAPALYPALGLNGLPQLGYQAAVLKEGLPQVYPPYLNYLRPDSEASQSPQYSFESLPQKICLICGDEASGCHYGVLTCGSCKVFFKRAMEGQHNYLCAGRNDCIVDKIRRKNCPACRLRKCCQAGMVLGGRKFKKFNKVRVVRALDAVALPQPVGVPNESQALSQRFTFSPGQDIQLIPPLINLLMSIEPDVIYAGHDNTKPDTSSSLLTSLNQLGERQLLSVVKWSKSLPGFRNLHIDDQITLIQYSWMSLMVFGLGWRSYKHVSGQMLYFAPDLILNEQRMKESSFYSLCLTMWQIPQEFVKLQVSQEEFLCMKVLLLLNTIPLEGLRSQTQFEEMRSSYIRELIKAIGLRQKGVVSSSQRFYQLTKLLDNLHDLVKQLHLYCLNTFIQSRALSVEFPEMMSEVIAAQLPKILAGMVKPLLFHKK
Androgen receptor (Homo sapiens), sequence (P10275 whole entry, looked up): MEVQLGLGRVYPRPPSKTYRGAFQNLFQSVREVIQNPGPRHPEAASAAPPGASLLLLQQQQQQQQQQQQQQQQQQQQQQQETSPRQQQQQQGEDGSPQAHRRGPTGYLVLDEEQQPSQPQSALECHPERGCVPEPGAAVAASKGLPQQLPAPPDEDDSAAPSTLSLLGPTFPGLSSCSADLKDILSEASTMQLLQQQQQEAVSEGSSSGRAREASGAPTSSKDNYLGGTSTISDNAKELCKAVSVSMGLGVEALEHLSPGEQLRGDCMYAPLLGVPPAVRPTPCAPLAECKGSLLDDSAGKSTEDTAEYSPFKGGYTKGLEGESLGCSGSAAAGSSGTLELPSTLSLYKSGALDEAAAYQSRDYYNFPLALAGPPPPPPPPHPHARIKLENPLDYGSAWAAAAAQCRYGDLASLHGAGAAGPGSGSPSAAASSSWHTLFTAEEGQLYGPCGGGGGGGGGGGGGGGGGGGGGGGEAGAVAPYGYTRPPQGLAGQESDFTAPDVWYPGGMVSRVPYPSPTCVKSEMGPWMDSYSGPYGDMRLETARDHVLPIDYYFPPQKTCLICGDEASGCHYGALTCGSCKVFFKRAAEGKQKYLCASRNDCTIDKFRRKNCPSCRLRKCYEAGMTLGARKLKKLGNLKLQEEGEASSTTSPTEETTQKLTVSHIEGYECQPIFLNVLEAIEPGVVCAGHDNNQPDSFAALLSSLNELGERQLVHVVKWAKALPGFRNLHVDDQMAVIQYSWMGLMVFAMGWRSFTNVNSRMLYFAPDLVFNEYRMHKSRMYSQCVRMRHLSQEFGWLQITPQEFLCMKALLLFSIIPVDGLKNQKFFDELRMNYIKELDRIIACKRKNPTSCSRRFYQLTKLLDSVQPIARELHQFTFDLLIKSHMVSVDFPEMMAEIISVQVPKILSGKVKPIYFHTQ

Consider `CCCCN(CCCC)c1ccc(C(=O)c2ccccc2C(=O)O)c(O)c1`, for which the Potency result in experiment [1], in experiment [2], in experiment [3], in experiment [4], in experiment [5] and in experiment [6] was “inactive” each time. The Potency result in experiment [8], in experiment [10] and in experiment [11] was “inactive” each time. The Potency in [7] is 15.5 µM (active). Besides, the result in experiment [9] was inactive.
Take `OC1(c2ccc(Cl)c(C(F)(F)F)c2)CCN(CCCC(c2ccc(F)cc2)c2ccc(F)cc2)CC1`: the Potency in experiment [12] was 26.6 µM (active); in [14], 13.3 µM (active); in [3], 18.8 µM (active); in [5], 13.3 µM (active); in experiment [6], 18.8 µM (active); in [7] it was 10.6 µM (active). Further, the Potency was 10.6 µM (active) in experiment [15] and 33.5 µM (active) in [11]. Besides, the Potency entry in experiment [13], in experiment [2], in experiment [4], in [16] and in experiment [10] was “inactive” each time. In experiment [9], the result was inactive.
Regarding `O=c1[nH]cnc2nc[nH]c12`, the Potency result in experiment [12], in experiment [13], in experiment [2], in experiment [17], in experiment [14] and in experiment [3] was “inactive” throughout. Further, the Potency entry in experiment [4], in [5], in [7], in experiment [15], in experiment [10] and in experiment [11] was “inactive” in each case. Moreover, the Potency entry in experiment [18] was “inactive”. Moreover, the outcome in experiment [9] was inactive.
As to `CCCCCCCCCCC=O`, the Potency result in experiment [1], in experiment [2], in experiment [17], in experiment [3], in experiment [4] and in experiment [5] was “inactive” in each case. In addition, the Potency result in experiment [6], in [7], in [8], in experiment [15], in [10] and in experiment [11] was “inactive” in each case. Besides, the Potency entry in experiment [18] was “inactive”. Also, the result in experiment [9] was inactive.
On to `CC[C@@]1(O)C(=O)OCc2c1cc1n(c2=O)Cc2cc3c(CN(C)C)c(O)ccc3nc2-1`, for which the Potency was 1.88 µM (active) in experiment [12] and 1.33 µM (active) in experiment [5]. Further, the Potency result in experiment [13], in experiment [2], in [17], in experiment [4], in [7] and in experiment [15] was “inactive” in each case. The Potency entry in [16] and in [10] was “inactive” throughout. For the same compound, the call in experiment [9] was inactive.
In the case of `CSc1ccc(/C=C2/C(C)=C(CC(=O)O)c3cc(F)ccc32)cc1`, the Potency result in experiment [12], in experiment [13], in experiment [2], in experiment [17], in experiment [14] and in experiment [4] was “inactive” each time. For the same compound, the Potency result in experiment [5], in experiment [8], in experiment [16], in [10], in experiment [11] and in experiment [18] was “inactive” throughout. Also, in experiment [7], the Potency was 10.6 µM (active). In experiment [9], the outcome was inactive.
In the case of `COC(=O)C1=C(C)NC(C)=C(C(=O)OCC(C)C)C1c1ccccc1[N+](=O)[O-]` (configuration not stated), the Potency was 48.6 µM (active) and inactive in experiment [12]; 30.6 µM (active) in [14]; 61.1 µM (active) in experiment [3]; 12.2 µM (active) in experiment [5]; 54.5 µM (active) and inactive in [11]. Moreover, the Potency result in experiment [13], in experiment [2], in experiment [17], in experiment [4], in experiment [6] and in experiment [15] was “inactive” in each case. The Potency entry in [16] and in experiment [10] was “inactive” in each case. For the same compound, the compound was called inactive in [9].
